Source: the supplement of paper PMC13380429

Legend:
[1] = test system: Vero E6 infected with SARS-CoV-2; assay: morphology score (similarity to uninfected cells); higher = more like uninfected cells; conditions: 24 h
[2] = test system: Vero E6 infected with SARS-CoV-2; assay: SARS-CoV-2 infection rate relative to infected DMSO; higher = more infection, active = 60 or less; conditions: 24 h

SMILES	morphology score [1]	SARS-CoV-2 infection rate [2]
Cc1cnc(C(=O)O)c[n+]1[O-] [acipimox] (10 µM)	0.0683	108% (inactive)
CC(C)/N=c1\cc2n(-c3ccc(Cl)cc3)c3ccccc3nc-2cc1Nc1ccc(Cl)cc1 [clofazimine] (10 µM)	0.422	64% (inactive)
COC(=O)c1cc(OC)c2c(c1-c1c(CO)cc(OC)c3c1OCO3)OCO2 [bicyclol] (10 µM)	0.199	88% (inactive)
C[C@]12Cc3c[nH]nc3C[C@@H]1CC[C@@H]1[C@@H]2CC[C@@]2(C)[C@H]1CC[C@]2(C)O [stanozolol] (10 µM)	-0.305	110% (inactive)
COc1ccc(-c2cnc3c(-c4cccc5ncccc45)cnn3c2)cc1 (10 µM)	0.294	100% (inactive)
OCCN1CCN(CCCN2c3ccccc3Sc3ccc(C(F)(F)F)cc32)CC1 [fluphenazine] (0.833333 µM)	-0.174	116% (inactive)
N=C(N)NCCC[C@H](N)C(=O)O [L-arginine] (10 µM)	0.0506	113% (inactive)
CC(C)CC(NC(=O)OCC1c2ccccc2-c2ccccc21)C(=O)O (stereo in doubt) (10 µM)	0.145	96% (inactive)
CC(C)NC(=O)COc1cccc(-c2nc(Nc3ccc4[nH]ncc4c3)c3ccccc3n2)c1 (0.833333 µM)	-0.0169	106% (inactive)
C1=Cc2cccc(OCC3CNCCO3)c2C1 (configuration not stated) [indeloxazine] (10 µM)	-0.319	106% (inactive)
CC[C@H](C)C(=O)O[C@H]1C[C@@H](C)C=C2C=C[C@H](C)[C@H](CC[C@@H]3C[C@@H](O)CC(=O)O3)[C@H]21 [lovastatin] (10 µM)	0.0359	110% (inactive)
C1CCC2(CC1)CCNCC2 [4,4-pentamethylenepiperidine] (10 µM)	-0.0731	104% (inactive)
CC(C)(C)c1ccc(C(O)CCCN2CCC(C(O)(c3ccccc3)c3ccccc3)CC2)cc1 (configuration not stated) [terfenadine] (10 µM)	0.133	96% (inactive)
CN1[C@@H]2CC[C@H]1C[C@@H](OC(=O)c1c[nH]c3ccccc13)C2 [tropisetron] (10 µM)	-0.0266	102% (inactive)
Nc1nc(=O)n([C@H]2C[C@H](O)[C@@H](CO)O2)cc1F [fdcyd] (10 µM)	-0.201	97.5% (inactive)
C[C@@](Cc1ccc(O)c(O)c1)(NN)C(=O)O [carbidopa] (10 µM)	-0.0523	100% (inactive)
CN(Cc1ccccc1)C(=O)[C@H](Cc1ccc2ccccc2c1)NC(=O)[C@@H]1C[C@@H](O)CN1C(=O)c1cn(C)c2ccccc12 (10 µM)	0.179	104% (inactive)
O=c1ccc2cc3ccoc3cc2o1 [psoralen] (10 µM)	-0.0337	108% (inactive)
C[C@@H]1CC[C@@]2(OC1)O[C@H]1C[C@H]3[C@@H]4CC=C5C[C@@H](O[C@@H]6O[C@H](CO)[C@@H](O[C@@H]7O[C@@H](C)[C@H](O)[C@@H](O)[C@H]7O)[C@H](O)[C@H]6O[C@@H]6O[C@@H](C)[C@H](O)[C@@H](O)[C@H]6O)CC[C@]5(C)[C@H]4CC[C@]3(C)[C@H]1[C@@H]2C [dioscin] (10 µM)	0.0193	101% (inactive)
Cl/C=C\C[N+]12CN3CN(CN(C3)C1)C2 [1-((Z)-3-chloroallyl)-1,3,5,7-tetraazaadamantan-1-ium] (10 µM)	0.0348	99% (inactive)
CO/N=C(\C(=O)N[C@@H]1C(=O)N2C(C(=O)[O-])=C(C[n+]3ccn4ncccc43)CS[C@H]12)c1nsc(N)n1 [cefozopran] (10 µM)	0.0209	112% (inactive)
N#Cc1ccc(Oc2ccc3c(c2)COB3O)cc1 [crisaborole] (10 µM)	0.0741	105% (inactive)
O=C(CCCCCN1C(=O)c2cccc3cccc(c23)C1=O)NO [scriptaid] (10 µM)	-0.255	120% (inactive)
COc1c(C)c2c(c(O)c1C/C=C(\C)CCC(=O)OCCN1CCOCC1)C(=O)OC2 [mycophenolate-mofetil] (10 µM)	-0.124	108% (inactive)
FC(F)(F)C(F)(F)C(F)(F)C(F)(F)C(F)(F)C(F)(F)C(F)(F)C(F)(F)Br [perflubron] (10 µM)	0.0887	102% (inactive)
C[C@H](C[C@H](N)C(=O)O)C(=O)O (10 µM)	0.0497	108% (inactive)
